An excerpt weighted towards active compounds, which were near 3.3% of everything screened.
D3 ag: D3 dopamine receptor (human) agonism; P35462; D3R DiscoveRx beta-arrestin cells, luminescence, 90 min; max activation, %; actives 0.58% (n = 410,000); in the data active means max activation above about 30%; further: 0% is about no effect
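Cells at 1500/well, incubated overnight, then treated with pinned compounds (dopamine as control) for 90 min at 37 degrees C. DiscoveRx reagent added for 30 - 60 minutes at room temperature; luminescence read.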
DRD3 antagonist: antagonists of human D3 dopamine receptor. P35462. D3R cells, DiscoveRx beta-arrestin luminescence, antagonist mode; active compounds read low. max response, negative = inhibition, %. actives 2.5% (n = 360,000). AID 652054; in the data active means max response below about -50%; inconclusive means no clear call, values can overlap the other calls; further: on the % scale 0 is the no-effect control and ±100 the full control effect
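Cells expressing the human receptor were seeded at 1500 cells/well, incubated overnight at 37 degrees C in 5% CO2, then exposed to library compounds with dopamine controls for 90 minutes at 37 degrees C before luminescent detection.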
LDHA inh: LDHA (human) enzyme inhibition. P00338. purified LDHA, NADH/diaphorase-resazurin fluorescence; active compounds read low. activity change, % (values are at about 110 or 230 µM). actives 0.15% (n = 480,000). AID 1347041; in the data active means activity change below about -30%; inconclusive means mostly about -25% to -30%;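 further: plate controls were DMSO wells for no effect and wells without enzyme for full effect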
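LDH5 2 nM; NADH 0.06 mM, pyruvate 0.2 mM; 200 mM Tris pH 7.4, EDTA, Tween-20; 5 min RT. Detection: diaphorase 0.133 mg/mL + resazurin 37 µM, fluorescence ex540/em590 at 0 and 20 min; normalized to enzyme-free and DMSO wells.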
PI4K2A block: blocks human PI4K2A kinase activity; Q9BTU6; purified PI4K2A, ADP-Glo luminescence, 1 h; active compounds read low; activity change, negative = inhibition, % at 76.9 µM; actives 0.13% (n = 420,000); AID 1346378; in the data active means activity change below about -50%; inconclusive means mostly about -30% to -49%;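 further: -100% = wells without enzyme as full effect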
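PI4K2A activity was measured by ADP-Glo luminescence: enzyme (4 ug/mL stock) and phosphatidylinositol (1.2 mM stock) in Tris pH 7.5/MgCl2/EGTA/Triton X-100 buffer were reacted with ATP (300 microM stock) for one hour at ambient temperature.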
PI5P4Ka inh: inhibitors of human PI5P4K alpha. actives 1.2% (n = 330,000). max response, %. PI5P4Kalpha enzyme, ADP-Glo luminescence, 60 min; active compounds read low; active means max response of -50% or lower; inconclusive means between -30% and -50%; inactive means -30% or higher; further: value at the top dose of about 77 µM; on the % scale 0 is the no-effect control and ±100 the full control effect
Target sequence (P48426 whole entry, looked up): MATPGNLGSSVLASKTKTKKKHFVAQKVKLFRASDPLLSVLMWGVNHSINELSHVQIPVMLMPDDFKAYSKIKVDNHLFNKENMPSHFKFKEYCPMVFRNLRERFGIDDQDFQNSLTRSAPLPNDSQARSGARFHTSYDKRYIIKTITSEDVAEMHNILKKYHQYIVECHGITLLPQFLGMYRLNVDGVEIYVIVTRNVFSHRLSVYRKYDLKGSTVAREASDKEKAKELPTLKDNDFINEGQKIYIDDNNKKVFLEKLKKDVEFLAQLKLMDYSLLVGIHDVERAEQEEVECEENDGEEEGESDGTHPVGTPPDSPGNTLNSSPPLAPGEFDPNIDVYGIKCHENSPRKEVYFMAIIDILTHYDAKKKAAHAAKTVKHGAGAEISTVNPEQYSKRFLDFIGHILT
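Controls without substrate or without enzyme flank wells where PI5P4Kalpha converts substrate using 5 microM ATP (final). Incubation lasts 60 minutes at room temperature; ADP formed is read by ADP-Glo luminescence.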
* hit, by the source's call; ? = inconclusive; · = no result given.

SMILES	D3 ag	DRD3 antagonist	LDHA inh	PI4K2A block	PI5P4Ka inh
O=C1C(=C2CCc3ccccc32)Cc2ccccc21	-6	3	-4	-9	5
O=C(OCc1nc2ccccc2o1)c1ccc(F)cc1F	·	·	3	·	·
COc1cc(C)c(C(C)C)cc1S(=O)(=O)n1ccnc1C(C)C	·	·	12	·	·
CNC(=O)c1ccc(S(=O)(=O)Nc2ccc(C(C)(C)C)cc2)cc1	·	·	3	·	·
O=C(CSc1nc(Cl)nc2nc[nH]c12)Nc1cccc(Cl)c1	·	·	-35*	·	·
CCn1cc(SCC(=O)Nc2cc(C)on2)c2ccccc21	1	-89*	2	5	-1
O=C(CC(=O)c1cc(Cl)ccc1O)c1ccccc1	4	13	1	-4	·
O=S(=O)(c1ccc(Cl)cc1)N(CCCN1CCOCC1)Cc1cccs1	-7	-80*	-18	-4	-1
O=C1NC2(CCCCCCC2)NN1c1ccc(Br)cc1	·	·	0	·	·
CC(NCCCSc1ccccc1)C(O)c1ccc(O)cc1 (configuration not stated)	-14	-62*	-17	-6	1
O=[N+]([O-])c1cc(S(=O)(=O)C(F)(F)F)ccc1Sc1nc2ccccc2s1	-14	-95*	-3	38	-6
Cc1ccc(OCCCOc2ccccc2/C=N/NC(=O)c2cccc(Cl)c2)cc1C	·	·	-5	·	·
O=C(Nc1ccc(O)c2c(=O)cc(-c3ccccc3Cl)oc12)c1ccc(F)cc1	1	33	-3	4	-1
O=C(NCCCCc1ccccc1)C1CC(c2ccc(C(F)(F)F)cc2)=NO1 (configuration not stated)	58*	53	-3	-1	6
COC(=O)Oc1c(Br)c(=O)oc2ccccc12	-1	-82*	-4	-5	-22
CN(C)C(=O)c1ccc(NC(=O)COC(=O)c2cc3ccccc3o2)cc1	·	·	5	·	·
Cc1ccccc1S(=O)(=O)Cc1ccc(C(=O)NCCCN2CCN(C)CC2)o1	0	5	-3	-1	-5
Cc1ccc2nc3n(c(=O)c2c1)-c1cc2ccccc2cc1C(=O)NC3CC(C)C (configuration not stated)	2	-14	3	-1	-1
FC(F)C(F)(F)Oc1cccc(Nc2nccn3c(-c4ccc5ccccc5c4)cnc23)c1	3	15	-79*	2	12
OCCCNCc1ccc(N(c2ccccc2)c2ccccc2)cc1	-21	-66*	-16	-3	6
CC1CCN(CCCNC(=O)C2CCCN(c3ncnc4c3nc3n4CCCCC3)C2)CC1 (configuration not stated)	-6	-16	-4	-1	-3
O=C(NCCCN1CCOCC1)c1ccc2c(c1)N(Cc1cccc(Cl)c1)C(=O)c1ccccc1S2=O (configuration not stated)	-2	-6	1	1	-1
S=C(NCCc1ccccc1)NC1CC2CCC(C1)N2Cc1ccccc1 (configuration not stated)	-14	-74*	-5	1	1
CC(C)c1nnc(NC(=O)CCC(=O)N2CCN(Cc3ccccc3)CC2)s1	-1	8	-1	0	-3
O=C(Nc1ccccc1C(=O)NC(Cc1c[nH]c2ccccc12)C(=O)O)c1ccco1 (configuration not stated)	4	-55*	-4	2	0
SMILES	D3 ag	DRD3 antagonist	LDHA inh	PI4K2A block	PI5P4Ka inh
COC1(OC)N=C(N)C2(C#N)C(c3cccc(Oc4ccccc4)c3)C12C#N (configuration not stated)	3	-50*	-6	4	1
COc1ccc(CNCC2COc3ccccc3O2)cc1 (configuration not stated)	4	-100*	-13	12	4
Cc1ccc(-c2cc(C(=O)NC3CCCC3)c3cc(Br)ccc3n2)cc1C	·	·	-2	·	·
CC1=CC(C)C2(CO)COC(c3ccccc3)C1C2C (configuration not stated)	·	·	3	·	·
Nc1ccc2c3c(cccc13)-c1ccccc1-2	30*	17	15	-11	20
CCC(C)NCCOCCOc1ccc(Cl)c2ccccc12 (configuration not stated)	-14	-56*	-16	-1	8
O=C(CSc1nnc(COc2ccccc2Cl)o1)NC(=O)NCc1ccco1	-2	-5	-10	-6	-75*
CC(C)(C)c1ccc(OCC(O)CN2CCN(c3ccccn3)CC2)cc1 (configuration not stated)	64*	0	-1	-9	4
OCCOCCN1CCN(C(c2ccccc2)c2ccc(Cl)cc2)CC1 (configuration not stated)	-86	-89*	-3	-7	?

Bioassay records (PubChem)
